Shown is part of a subset that was picked to be rich in hits.
TTR transcr act = TTR transcription activation, primary screen; activation, % at 16.7 µM; AID 1117267; hit rate 1.3% among 92,000; SH-SY5Y TTR promoter Gaussia luciferase, luminescence; 100% = recombinant luciferase protein wells;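 active = activation above the mean of all tested compounds plus 3 SD, cut at about 9.5% in these data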;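 note: cells exposed to compounds for one day before reading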
TTR inh HuH7 = counter-screen for TTR activators: TTR transcription inhibitors in HuH7 cells. shares compounds with TTR transcr act. HuH7 TTR promoter-Gaussia luciferase reporter, luminescence. inhibition, % at 16.7 µM. hit rate 4% among 1,100. AID 1117279;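 active = average inhibition above the solvent-only control wells' mean plus 3 SD, cut at about 15% in these data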;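 note: inhibitors lower well luminescence so higher value means more inhibition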
TTR up confirm = confirmation of human transthyretin transcription activators; activation, % at 16.7 µM; SHSY5Y TTR promoter Gaussia luciferase, luminescence; 100% = purified Lucia enzyme wells, no cells; AID 1117280; shares compounds with TTR transcr act; 1,100 tested, under 10 active;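 active = mean activation above a set limit taken from the earlier primary screen, cut at about 11% in these data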
Of the large screens only hits and unclear results are named; the others gave an inactive call (follow-up assays come after a bar, where shown).

O=C1CN(C(=O)CN2C(=O)NC(c3ccccc3)(c3ccccc3)C2=O)c2ccccc2N1	none
Cc1ccc(-c2cc(C(=O)N/N=C/C=C/c3ccccc3)n[nH]2)s1	TTR transcr act 13 | TTR inh HuH7 inactive | TTR up confirm inactive
CC1CC(C)CN(C(=O)c2cccc(NC(=O)CC3SC(N4CCCCC4)=NC3=O)c2)C1 (stereo not drawn)	none
COc1cccc(-c2nnc3n2N=C(c2cc(OC)ccc2OC)CS3)c1	none
CN1C2=N[C@H](c3cccc(C(F)(F)F)c3)CC(=O)N2/C(=C\c2ccccc2)[C@H]1c1ccccc1	none
NC(=O)c1sc2nc(-c3ccco3)ccc2c1N	TTR transcr act 10 | TTR inh HuH7 inactive | TTR up confirm inactive
NC(=O)c1sc2nc3c(c(-c4ccco4)c2c1N)CCC3	none
CCCCC(=O)Nc1ccc(C(=O)Nc2ccc(S(=O)(=O)Nc3ccc(C)cc3)cc2)cc1	none
CCOc1cc(CO)c(Br)cc1OCC(=O)O	none
COc1ccc(C2/C(=C(/O)c3ccc(C)cc3)C(=O)C(=O)N2CCCN2CCOCC2)cc1 (stereo not drawn)	none
O=C(COC(=O)CNS(=O)(=O)c1ccc(F)c(F)c1F)NCCc1ccccc1	none
O=C(CN1CCc2ccccc2C1)Nc1ccc(F)cc1	none
CC1CCCC(C)N1CC(O)COC1CCC(C(C)(C)C)CC1 (stereo not drawn)	none
Cc1nc2ccccc2c(=O)n1Nc1cccc(Cl)c1	none
NC(=O)CSc1cn(Cc2cccc(F)c2)c2ccccc12	none
COc1cc(-c2n[nH]c(=S)n2-c2ccccc2C(F)(F)F)cc(OC)c1OC	TTR transcr act 9.9 | TTR inh HuH7 inactive | TTR up confirm inactive
CCOC(=O)c1cc(OCC)c2c(ccc3ccccc32)n1	none
COc1ccc(NC(=O)c2ccccc2SC)cc1OC	TTR transcr act 12 | TTR inh HuH7 inactive | TTR up confirm inactive
CSc1ncccc1C(=O)NNC(=O)c1csc(N2CCOCC2)n1	none
COc1ccc(C(=O)NCCSCc2ccc(Cl)cc2)cc1OC	none
O=C(Nc1ccc(N2C(=O)CC(c3ccccc3)C2=O)c(Cl)c1)c1ccccn1 (stereo not drawn)	TTR transcr act 38 | TTR inh HuH7 inactive | TTR up confirm inactive
Cc1cc(C)c(/C=C(\C#N)C(N)=S)c(C)c1	none
Cc1ccc(CNC(=O)Cc2ccc(-c3ccccc3)cc2)cc1	TTR transcr act 12.6 | TTR inh HuH7 52.7 | TTR up confirm inactive
O=C(NNc1cccc([N+](=O)[O-])c1)/C(=C\c1cccnc1)NC(=O)c1ccccc1	none
CCOc1ccccc1N(CC(=O)NCCSc1ccccc1)S(C)(=O)=O	none
O=C(CCN1CCCCC1)NCNC(=O)CCN1CCCCC1	none
Cc1ccc(S(=O)(=O)NCC(=O)Nc2cccnc2)cc1C	none
CCC(C)[C@H](NC(=O)Nc1ccccc1F)C(=O)O (stereo partly drawn)	none
CC(C)(C)OC(=O)N[C@@H](COCc1ccccc1)C(=O)N[C@@H](CO)[C@H](O)[C@@H]1C[C@@H]1C(=O)N1CCCC1	none
CCC(=O)c1ccc(OCC(=O)Nc2cc(S(=O)(=O)N3CCCCC3)ccc2OC)cc1	none
Cn1cnnc1SCC(=O)Nc1ccc(Cl)cc1	TTR transcr act 13 | TTR inh HuH7 inactive | TTR up confirm inactive
Cc1nc2scc(C)n2c(=O)c1S(=O)(=O)N1CCN(c2ccccn2)CC1	none
Cc1sc2nc(SCC(=O)N3CCCC3)[nH]c(=O)c2c1C	none
CC(C)Cn1cnc2c1c(=O)n(CC(=O)N(C)C)c(=O)n2Cc1ccccc1	none
C[C@H]1COC(=O)[C@H](Cc2ccc(F)cc2)C/C=C\C[C@@H](CC(=O)NCCO)C(=O)N1	none
Cc1sc2ncnc(N3CCC(C(=O)NCC(=O)Nc4ccc(F)c(F)c4)CC3)c2c1C	none
O=C1Oc2ccccc2C2(O)C3CCCCCC3C12 (stereo not drawn)	TTR transcr act 13 | TTR inh HuH7 inactive | TTR up confirm inactive
OC(C#CCN1CCCC1)c1ccccc1 (stereo not drawn)	none
COc1ccc(NC(=O)c2cccc([N+](=O)[O-])c2)cc1	none
COC(=O)[C@]12C[C@H](CC(=O)NCCc3ccccc3OC)C(=O)N(CCc3ccc(OC)c(OC)c3)C1=C[C@H](C(C)C)O[C@@H]2C1CC1	none
CCCCOC(=O)C1=C(C)Nc2ncnn2C1c1cc(OC)ccc1OC (stereo not drawn)	none
Cc1cccc(C)c1NC(=O)CN(C)C(=O)c1cccc(S(=O)(=O)N2CCN(C)CC2)c1	TTR transcr act 15 | TTR inh HuH7 inactive | TTR up confirm inactive
Cc1ccc(N(CC(=O)NCc2ccccc2)C(=O)CCC(=O)Nc2nccs2)cc1	none
O=C(c1ccc(C(F)(F)F)cc1)N1CCC(=O)N([C@H](COCc2ccc(C(F)(F)F)cc2)Cc2ccccc2)CC1	none
O=C(/C=C\N1CCOCC1)c1ccc(Br)cc1	TTR transcr act 12 | TTR inh HuH7 inactive | TTR up confirm inactive
O=C(C(c1ccccc1)c1ccccc1)N1CCN(CCN2C(=O)c3cccc4cccc(c34)C2=O)CC1	none
CCC(=O)c1ccc(OCC(=O)OCC(=O)c2cc(C)n(C)c2C)cc1	none
COc1ccc(NC(=S)N(Cc2ccc(N(C)C)cc2)Cc2ccco2)cc1	none
Cc1ccc(N(CC(=O)Nc2c(C)n(C)n(-c3ccccc3)c2=O)S(C)(=O)=O)cc1C	none
O=C(Nc1ccc(C(=O)O)cc1)/C(=C\c1ccccc1)NC(=O)c1ccco1	none
CCCc1cc(=O)[nH]c(SCC(=O)NC2CCCCC2)n1	none
COC(=O)c1ccccc1NC(=O)C1COc2ccccc2O1 (stereo not drawn)	none
O=C1c2ccccc2NC(c2ccccc2)N1Cc1ccccc1 (stereo not drawn)	none
O=c1nc(SCc2ccc(Cl)cc2)nc(-c2ccccc2)[nH]1	none
CC(C)C(=O)Nc1cccc(-c2nc3ccccc3o2)c1	none
CCOc1ccc(C(=O)N2CCn3c2nc2ccccc23)cc1	none
COc1cccc(CCc2nc3ccccc3c(=O)n2N)c1	none
CC(C)OC(=O)CSc1nc2ncc(Cl)cc2[nH]1	none
CC(=O)Nc1ccccc1-c1nc2ccc(C(=O)N3CCN(c4cc(C)ccc4C)CC3)cc2[nH]c1=O	none
COc1cc(/C=C2/C(=N)N3C=CSC3=NC2=O)ccc1OCCCOc1c(C)cccc1C	none
O=C(CSc1nnc(CNC(=O)c2c(F)cccc2F)o1)Nc1ccc2c(c1)OCO2	none
COc1ccc(S(=O)(=O)Nc2ccc3c(c2)OCO3)cc1OC	TTR transcr act 17 | TTR inh HuH7 inactive | TTR up confirm inactive
O=C(NCCOc1ccccc1)c1cccc(S(=O)(=O)N2CCN(Cc3ccccc3)CC2)c1	none
Cc1nnc(SCc2nc3ccccc3[nH]2)s1	none
COc1ccc(-c2nc(-c3ccc(Br)cc3)no2)c(OC)c1	none
CCCc1cc(=O)[nH]c(SCC(=O)Nc2ccc3ccccc3c2)n1	none
Cc1cc(=O)oc2cc(OCCSCCN3CCCCC3)ccc12	TTR transcr act 21 | TTR inh HuH7 inactive | TTR up confirm inactive
C/C(=N\NC(=O)c1ccc2c(c1)OCCO2)c1ccccc1	none
C[C@H](NC(=O)OCc1ccccc1)C(=O)NNC(=O)[C@H](Cc1ccccc1)NC(=O)OC(C)(C)C	none
